# In PubChem BioAssay AID2528 (National Center for Advancing Translational Sciences (NCATS), 2010):
# The whole screen tested about 350,000 compounds, of which about 700 (0.2%) were called active. Entries that show only a call come without a potency. The call rests on the fitted dose curve; in most records, active means well fitted inhibition curve with a large enough effect; inconclusive means small, poorly fitted or top-dose-only effect; inactive means flat fitted curve, though single readings scatter. Many of the other results were omitted from the sample, so actives are more common in it than they were.
# Molecular target: RecQ-like DNA helicase BLM (Homo sapiens) (UniProt P54132)
# Sequence (P54132 whole entry, looked up): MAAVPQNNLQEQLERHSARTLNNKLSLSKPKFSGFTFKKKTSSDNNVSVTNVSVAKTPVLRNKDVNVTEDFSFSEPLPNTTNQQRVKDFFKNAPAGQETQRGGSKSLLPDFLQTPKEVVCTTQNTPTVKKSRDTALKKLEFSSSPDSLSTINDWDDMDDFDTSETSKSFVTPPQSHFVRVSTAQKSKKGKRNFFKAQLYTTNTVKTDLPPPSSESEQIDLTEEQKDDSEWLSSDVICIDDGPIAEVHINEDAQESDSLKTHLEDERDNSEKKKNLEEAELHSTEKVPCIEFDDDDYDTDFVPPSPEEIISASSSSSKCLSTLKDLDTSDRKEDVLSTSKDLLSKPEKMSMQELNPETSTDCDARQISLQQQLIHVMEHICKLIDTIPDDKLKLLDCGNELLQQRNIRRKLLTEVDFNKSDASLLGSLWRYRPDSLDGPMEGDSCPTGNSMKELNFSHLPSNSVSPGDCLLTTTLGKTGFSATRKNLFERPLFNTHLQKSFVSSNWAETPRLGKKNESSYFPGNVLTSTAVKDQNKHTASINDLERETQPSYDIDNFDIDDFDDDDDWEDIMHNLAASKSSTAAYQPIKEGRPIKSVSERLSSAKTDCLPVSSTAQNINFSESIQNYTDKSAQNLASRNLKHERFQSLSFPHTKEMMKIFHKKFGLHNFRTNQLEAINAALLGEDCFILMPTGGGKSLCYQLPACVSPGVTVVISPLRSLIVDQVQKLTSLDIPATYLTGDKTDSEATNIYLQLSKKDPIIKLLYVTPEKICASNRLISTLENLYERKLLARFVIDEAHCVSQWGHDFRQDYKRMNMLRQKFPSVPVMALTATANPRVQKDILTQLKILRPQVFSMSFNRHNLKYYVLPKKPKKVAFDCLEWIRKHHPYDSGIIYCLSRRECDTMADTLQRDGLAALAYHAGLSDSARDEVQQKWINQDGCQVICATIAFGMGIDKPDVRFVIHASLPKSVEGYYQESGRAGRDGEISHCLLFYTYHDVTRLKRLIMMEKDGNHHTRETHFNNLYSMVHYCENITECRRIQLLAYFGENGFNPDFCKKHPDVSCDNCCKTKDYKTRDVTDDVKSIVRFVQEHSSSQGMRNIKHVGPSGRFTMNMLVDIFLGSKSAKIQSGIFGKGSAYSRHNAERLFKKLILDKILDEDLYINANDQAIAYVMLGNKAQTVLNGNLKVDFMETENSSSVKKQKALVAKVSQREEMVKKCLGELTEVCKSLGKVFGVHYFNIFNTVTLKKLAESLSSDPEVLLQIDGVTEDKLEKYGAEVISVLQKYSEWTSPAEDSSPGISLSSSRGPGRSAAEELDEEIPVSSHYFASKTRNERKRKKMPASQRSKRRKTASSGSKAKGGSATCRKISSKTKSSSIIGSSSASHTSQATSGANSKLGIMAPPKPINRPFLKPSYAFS
# Experiment: qHTS Assay for Inhibitors of Bloom's syndrome helicase (BLM); further: nearly all actives have a fitted effect of over 35% in size
# Details: recombinant BLM DNA unwinding, fluorescence dequenching; series mostly up to 56.1 µM
# Description: Survival of cells and the faithful propagation of the genome depend on elaborate mechanisms of detecting and repairing DNA damage. Treatment of advanced cancer relies on radiation therapy or chemotherapy, which kill cancer cells by causing extensive DNA damage. It is often found, that cancer cells develop resistance to therapy through enhanced activity of DNA repair functions; this has led to an increased interest in developing drugs that interfere with DNA repair, which could sensitize cancer cells to conventional therapy.
# This validation qHTS assay pertains to human BLM, which is important in resolving abnormal DNA structures formed during replication or homologous recombination. Shutting down the expression of BLM leads to chromosomal instability and higher radiation sensitivity in cultured cells.
# The validation assay was a fluorescence quenching based kinetic qHTS for BLM Helicase DNA unwinding. The activity was measured as ATP-dependent separation of a 20-bp DNA duplex extended by 30-nt single-stranded tails (forked duplex). The forked DNA substrate was tagged with rhodamine fluorophore (carboxytetramethyl rhodamine, TAMRA) and BHQ-2 (Black Hole Quencher 2) dark quencher. Strand separation results in an increase in the fluorescence of TAMRA (excitation 525 nm, emission 598 nm). This substrate construct operates in a red-shifted region where very few compound library members have been noted to fluoresce (PubChem AIDs 593 and 594). An additional feature of the assay is the inclusion of 2.5 ug/ml poly (dIdC), to reduce interference by compounds such as DNA intercalators, a major source of false inhibitors.
# Ian Hickson, University of Oxford
# Opher Gileadi, Structural Genomics Consortium, University of Oxford
# Screening Center PI: Austin, C.P.
# Screening Center: NIH Chemical Genomics Center [NCGC]
# Three uL of reaction buffer (25 mM Tris-HCl (pH 8.0), 5 mM NaCl, 2 mM MgCl2, 1mM DTT, 0.01% Tween- 20, and 2.5 ug/ml poly(dI-dC), including enzyme (50 nM BLM), were dispensed into a 1536-well Greiner black assay plate via solenoid-valve based nanoliter dispensers. Compounds (23 nl each in columns 5-48) and control (23 nl each in column 2 as dose-response) were transferred via a Kalypsys pintool equipped with a 1536-pin array. The plates were incubated for 15 min at room temperature, and then 1 ul of substrates (200 nM DNA and 2 mM ATP, final concentrations) was added to start the reaction. The plate was transferred into a ViewLux high-throughput CCD imager where the reaction progress was measured in a discontinuous kinetic mode (two reads spaced 2 hours apart, with intermediate room temperature incubation of the covered assay plate) by using standard red-fluorescence optics (excitation filter 525 nm, emission filter 598 nm). Enzyme-free and vehicle (DMSO) controls were included for signal normalization.
# Potency means the concentration at half of the fitted maximal effect.
row,Structure (SMILES),Potency
1,CC[N+](C)(CC)CCC[n+]1c(-c2ccccc2)c2cc(N)ccc2c2ccc(N)cc21,5.01 µM (active)
2,CN(C)C[C@H]1CCCC[C@]1(O)c1cccc(O)c1,inactive
3,C[C@H]1C/C=C/[C@@H]2[C@@H]3O[C@]3(C)[C@@H](C)[C@H]3[C@H](Cc4ccccc4)NC(=O)[C@]32OC(=O)O/C=C/[C@](C)(O)C1=O,inactive
4,O=C(OCC1O[C@@H](OC(=O)c2cc(O)c(O)c(O)c2)[C@@H](OC(=O)c2cc(O)c(O)c(O)c2)[C@@H](OC(=O)c2cc(O)c(O)c(O)c2)[C@@H]1OC(=O)c1cc(O)c(O)c(O)c1)c1cc(O)c(O)c(O)c1 (stereo not given in full),0.501 µM (active)
5,COc1ccc(N2C(=O)/C(=C/c3ccco3)C(=O)NC2=S)cc1,12.6 µM (active)
6,COc1cccc(N2C(=O)NC(=O)/C(=C\c3ccc([N+](=O)[O-])s3)C2=O)c1,inactive
7,CCN(CC)c1nc(C)cc(OP(=S)(OC)OC)n1,inactive
8,CCCCCCCCCCCCN=C(N)N,inactive
9,CC(C)(Cc1c[nH]c2ccc(Cl)cc12)NCCOc1ccccc1OCC1CC1,inactive
10,C[C@@H]1C[C@H]2CC[C@H](O2)[C@H](C)C(=O)O[C@@H](C)C[C@@H]2CC[C@@H](O2)[C@@H](C)C(=O)O[C@H](C)C[C@H]2CC[C@H](O2)[C@H](C)C(=O)O[C@@H](C)C[C@@H]2CC[C@@H](O2)[C@@H](C)C(=O)O1,inactive
11,O=C1CCc2cccc3c2N1CC3,inactive
12,C[C@]12O[C@H](C[C@@]1(O)C(=O)O)n1c3ccccc3c3c4c(c5c6ccccc6n2c5c31)CNC4=O,inactive
13,CC(=O)[O][Sn]([c]1ccccc1)([c]1ccccc1)[c]1ccccc1,inactive
14,N#Cc1cc(Br)c(O)c(Br)c1,inactive
15,COC([CH2][Hg])CNC(=O)c1ccccc1OCC(=O)O (stereo not given),inactive
